Assay results: PubChem BioAssay (NCI)
This is part of a sample that, as a whole, favours compounds with a hit. Of some 79,000 tested, about 15% had one in any assay. The source made the active and inactive calls. Cut-off read from the data, not from the text of the source: active = growth inhibition above about 70%; inactive = the rest.

How the values were obtained:
[1] = NCI Yeast Anticancer Drug Screen. Data for the rad50 strain (AID 155);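 note: 0% = growth of vehicle-only cultures of the same strain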; details: S. cerevisiae rad50 strain growth inhibition; at 50.0 µM; stronger effect = higher value
In short: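 Growth of the mutant yeast was measured after compound exposure and referenced to vehicle-treated cultures.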

[2] = NCI Yeast Anticancer Drug Screen. Data for the mec2-1 strain (AID 157); details: S. cerevisiae mec2-1 strain, at 50.0 µM, stronger effect = higher value
In short: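 Using mec2-1 yeast: add compound, measure growth, express inhibition versus vehicle-treated cultures.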

[3] = NCI Yeast Anticancer Drug Screen. Data for the sgs1 mgt1 strain (AID 161);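 note: 0% = growth of cultures given vehicle only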; details: S. cerevisiae sgs1 mgt1 strain, at 50.0 µM, stronger effect = higher value
In short: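 Yeast cells carrying a defined DNA-repair defect were exposed to test compounds. Growth inhibition was measured relative to vehicle-treated controls.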

[4] = NCI Yeast Anticancer Drug Screen. Data for the cln2 rad14 strain (AID 165);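 note: 0% = growth equal to vehicle treated cultures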; details: S. cerevisiae cln2 rad14 strain, at 50.0 µM, stronger effect = higher value
In short: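 Yeast strain cln2 rad14, bearing defects in cell cycle control and DNA repair, serves as the test system; values reflect growth inhibition compared with vehicle.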

[5] = NCI Yeast Anticancer Drug Screen. Data for the bub3 strain (AID 167); details: S. cerevisiae bub3 mutant strain, at 50.0 µM, stronger effect = higher value
In short: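 Whole-cell yeast assay. The mutant strain was incubated with compounds, and growth inhibition was determined by comparison with vehicle-treated cells.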

[6] = NCI Yeast Anticancer Drug Screen. Data for the mlh1 rad18 strain (AID 175); details: S. cerevisiae mlh1 rad18 strain growth inhibition; at 50.0 µM; stronger effect = higher value
In short: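 Steps: expose repair-defective yeast to compound; measure growth; express inhibition against vehicle-treated controls.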

Structure (SMILES) | growth inhibition [1] | growth inhibition [2] | growth inhibition [3] | growth inhibition [4] | growth inhibition [5] | growth inhibition [6]
Cc1ccc(S(=O)(=O)OC2C3C4CCC5C3SC3C5C4C23)cc1 (stereo not given) | -5.3% (inactive) | -21.1% (inactive) | -3.65% (inactive) | 5.8% (inactive) | 6.6% (inactive) | 1.1% (inactive)
OCC1CC(c2ccccc2)=NO1 (stereo not given) | -19.9% (inactive) | -11.1% (inactive) | -11.2% (inactive) | -20.2% (inactive) | -3.9% (inactive) | -17.6% (inactive)
Cc1ccc(N=Nc2c(N)nc(N)[nH]c2=O)c(C)c1 | 14.9% (inactive) | -4.8% (inactive) | -11.9% (inactive) | 9.6% (inactive) | 15.7% (inactive) | 19.8% (inactive)
O=C1OC(=O)C2C3CCC(O3)C12 (stereo not given) | 13.9% (inactive) | 7.4% (inactive) | 4.75% (inactive) | -0.8% (inactive) | -0.5% (inactive) | -5% (inactive)
CCNC1(C(N)=O)CCN(Cc2ccccc2)CC1 | -14.6% (inactive) | -55.8% (inactive) | -31.1% (inactive) | 5.1% (inactive) | -30.4% (inactive) | -22.7% (inactive)
CC1(C)C(=NNC(=S)NN)C(C)(C)C1=NNC(=S)NN | 40.5% (inactive) | 36% (inactive) | 42.4% (inactive) | 18.9% (inactive) | 46.5% (inactive) | 38.7% (inactive)
COC(=O)C(C#N)C1NC(=O)c2ccccc21 (stereo not given) | 9.75% (inactive) | -2.4% (inactive) | 10.2% (inactive) | 1.45% (inactive) | -8.3% (inactive) | 7.15% (inactive)
COc1ccc(-c2cc3cc(CCCOC4OC(COC5OCC(O)C(O)C5O)C(O)C(O)C4O)cc(OC)c3o2)cc1OC (stereo not given) | 31% (inactive) | 17.4% (inactive) | 34.6% (inactive) | 23.8% (inactive) | 8.8% (inactive) | 23.4% (inactive)
O=S(=O)(Nc1cccc(Cl)c1)c1ccc(F)cc1 | -8.45% (inactive) | -11.2% (inactive) | -13.2% (inactive) | -5.4% (inactive) | -11.3% (inactive) | 2.5% (inactive)
O=C1NN2CCCN=C2c2ncccc21 | 15.2% (inactive) | 2.1% (inactive) | 8.1% (inactive) | 17.1% (inactive) | 2.7% (inactive) | 20.8% (inactive)
COc1ccc(OC)c(C(c2cc(OC)ccc2OC)C(Cl)(Cl)Cl)c1 | 0.45% (inactive) | -13.2% (inactive) | -5.3% (inactive) | -6.45% (inactive) | -6% (inactive) | 14.6% (inactive)
Cc1nc2ccccc2nc1CCC(=O)O | -22.9% (inactive) | 4.25% (inactive) | -17.4% (inactive) | -23.6% (inactive) | -11.2% (inactive) | -6.65% (inactive)
O=C(C#Cc1ccccc1)N1c2ccccc2CC1c1c[nH]c2ccccc12 (stereo not given) | -7.25% (inactive) | -6.2% (inactive) | 0.7% (inactive) | 2.55% (inactive) | -2.8% (inactive) | -6.85% (inactive)
Fc1c(F)c(F)c(CCc2c(F)c(F)c(F)c(F)c2F)c(F)c1F | 11.2% (inactive) | -8.2% (inactive) | 15.9% (inactive) | -39.1% (inactive) | -41.4% (inactive) | 19.2% (inactive)
CCOC(=O)CC1(C)c2nc(NC(C)=O)sc2Cc2sc(NC(C)=O)nc21 | -2.2% (inactive) | -8.9% (inactive) | 0.8% (inactive) | -26.6% (inactive) | -2.4% (inactive) | -15.5% (inactive)
Cc1ccc(N)c(C(O)(C(F)(F)F)C(F)(F)F)c1 | -5.7% (inactive) | 1.5% (inactive) | 12.5% (inactive) | 15.6% (inactive) | 16.6% (inactive) | 16.6% (inactive)
CCN(CC)c1ccc(/C=C(\C#N)C(N)=S)cc1 | 35.4% (inactive) | 23.6% (inactive) | 45.2% (inactive) | 0.85% (inactive) | 15.6% (inactive) | 16.5% (inactive)
COc1c(NC(=O)c2ccc([N+](=O)[O-])cc2)cccc1[N+](=O)[O-] | 0.45% (inactive) | 14.3% (inactive) | 5.1% (inactive) | -0.2% (inactive) | 32.2% (inactive) | 20.4% (inactive)
CC1CCCCC1(O)C(C(=O)O)c1ccccc1 (stereo not given) | -8.1% (inactive) | -9.85% (inactive) | 0.3% (inactive) | -1.95% (inactive) | -22% (inactive) | -29.6% (inactive)
CC(=O)N(C(C)=O)n1c(Cc2ccc(Cl)cc2)n[nH]c1=O | 32.1% (inactive) | -53.7% (inactive) | -26.3% (inactive) | -5.55% (inactive) | -30.9% (inactive) | -65% (inactive)

Structure (SMILES) | growth inhibition [1] | growth inhibition [2] | growth inhibition [3] | growth inhibition [4] | growth inhibition [5] | growth inhibition [6]
CCOC(=O)CC(C)C(Br)(C(=O)OCC)C(=O)OCC (stereo not given) | 47.5% (inactive) | 93.5% (active) | 89.4% (active) | 20.5% (inactive) | 93.4% (active) | 95.4% (active)
COC(=O)C1(COC(C)=O)CC1 | -6.8% (inactive) | 1.55% (inactive) | 6% (inactive) | -15.6% (inactive) | -2.75% (inactive) | -3.2% (inactive)
COc1ccc2c(c1)OC(=O)C(S(=O)(=O)c1ccccc1)C2 (stereo not given) | 6.25% (inactive) | 14.6% (inactive) | 6.65% (inactive) | -3.55% (inactive) | 1.2% (inactive) | 7.55% (inactive)
CCCC(CCC)C(=O)OCC(=O)c1ccc(-c2ccccc2)cc1 | -1.4% (inactive) | -2.6% (inactive) | 5% (inactive) | -43.9% (inactive) | 2.7% (inactive) | -0.1% (inactive)
CC(COc1cc(Cl)c(Cl)cc1Cl)OC(=O)COc1ccc(Cl)cc1Cl (stereo not given) | 8.75% (inactive) | 8.85% (inactive) | 7.7% (inactive) | 28.5% (inactive) | 2.9% (inactive) | 7% (inactive)
C/C(CC(=O)CCC(=O)Nc1cccc(C(F)(F)F)c1)=N\NC(=O)NN | -25.8% (inactive) | -16.8% (inactive) | -26.4% (inactive) | 1.95% (inactive) | -13.9% (inactive) | -15.8% (inactive)
CCn1c2ccccc2c2c3ncc4cccn4c3ccc21 | 10.8% (inactive) | -6.95% (inactive) | 19.4% (inactive) | 14.4% (inactive) | 7.95% (inactive) | 27.8% (inactive)
NC(=O)N1N=C2c3ccccc3SC[C@H]2[C@@H]1c1ccccc1 | 29.5% (inactive) | -23.2% (inactive) | -26.8% (inactive) | 2.55% (inactive) | -20.9% (inactive) | 21.6% (inactive)
Cc1ccc(S(=O)(=O)Nc2nnc(CC(C)C)s2)cc1 | 36.2% (inactive) | -6.45% (inactive) | 35.2% (inactive) | 28.1% (inactive) | 40.9% (inactive) | 35.9% (inactive)
CC(C)(C)OC(=O)N/N=C(/N)Cc1ccccc1 | -36.2% (inactive) | -3.65% (inactive) | -18.4% (inactive) | 6.5% (inactive) | 6.4% (inactive) | 5.55% (inactive)
COC(OC)C1(c2ccccc2)NC(=O)N(Cc2ccccc2)C1=O (stereo not given) | 3.1% (inactive) | -10% (inactive) | -1.3% (inactive) | -49.5% (inactive) | 2.85% (inactive) | -9.65% (inactive)
CCN(CC)CCn1c2ccccc2c(=O)c2c(O)ccc(O)c21 | 14.8% (inactive) | -1.3% (inactive) | 3.35% (inactive) | 4.45% (inactive) | 6.95% (inactive) | -0.55% (inactive)
CCCOC(=O)c1cc(C(=CCC[C@H]2CC[C@@]3(C)[C@@H](CC[C@@H]4[C@@H]3CC[C@]3(C)[C@@H](C(C)CCCC(C)C)CC[C@@H]43)C2)c2cc(Cl)c(O)c(C(=O)OCCC)c2)cc(Cl)c1O (stereo not given in full) | 8.7% (inactive) | -9.05% (inactive) | -0.55% (inactive) | 5.65% (inactive) | -4.05% (inactive) | -45% (inactive)
COC(=O)c1cccc2ccc3cccc(C=O)c3c12 | -29.4% (inactive) | 6.6% (inactive) | -5.9% (inactive) | -30.8% (inactive) | 12.2% (inactive) | -14.5% (inactive)
CCOC(=O)c1c(C)[nH]c(-c2csc(N)n2)c1C | -5.3% (inactive) | -1.65% (inactive) | 21.4% (inactive) | -55.7% (inactive) | -9.35% (inactive) | -14.8% (inactive)
CCOC(=O)C1C(=O)C(=O)N(C)C1c1ccccc1 (stereo not given) | -2.6% (inactive) | 16.3% (inactive) | 8.1% (inactive) | -49.9% (inactive) | 2.7% (inactive) | 8.55% (inactive)
O=C(NCCc1ccccc1)c1ccc2ccccc2n1 | 65.3% (inactive) | 53.3% (inactive) | 63.7% (inactive) | 52.1% (inactive) | 87.5% (active) | 84.5% (active)
CC1NC(=O)c2c(-c3ccccc3)nn(-c3ccccc3)c2NC1=O (stereo not given) | 1.35% (inactive) | -2.4% (inactive) | 11.8% (inactive) | -3.85% (inactive) | 3.15% (inactive) | -33.2% (inactive)
CN1C(=O)C(O)Nc2ncncc21 (stereo not given) | -5.15% (inactive) | -19.9% (inactive) | -4.55% (inactive) | -45.7% (inactive) | 2.45% (inactive) | -33.2% (inactive)
O=C1OC(c2ccc([N+](=O)[O-])cc2)=N/C1=C\c1ccccc1 | 1.85% (inactive) | 4.5% (inactive) | 11.1% (inactive) | 5.45% (inactive) | 6.25% (inactive) | -11.5% (inactive)
